# Measured values from the supplement of paper PMC9262897, “Low-cost anti-mycobacterial drug discovery using engineered E. coli” (Nature Communications, 2022).
# Structures can show the parent of a compound that is named as a salt. ± gives the standard deviation of the averaged measurements.
# How the values were obtained:
# Assay in all cases: growth (OD600 after 10 h); higher = more growth (less inhibition)
# [1] = test system: E. coli TESEC Alr+ wild-type control; conditions: compound 0.1 mM; raw OD600 reference: median of DMSO wells 0.241, cell-free background 0.041
# Procedure: (§1)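 TESEC Mtb Alr E. coli, or the Alr+ wild-type control, in 384-well plates with Prestwick library compounds at 0.1 mM and 1% DMSO, across arabinose induction levels of 1E3 to 1E7 nM. Growth is read as OD600 after 10 h at 37 °C in triplicate biological replicates.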
# E. coli TESEC Mtb Alr [2] = conditions: compound 0.1 mM
# Procedure: as §1
# E. coli TESEC Mtb Asd = conditions: compound 0.1 mM
# Procedure: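 TESEC E. coli strains in which the native enzyme is deleted and replaced by arabinose-inducible Mtb Asd, DapB, CysH or TrpD, each grown in its selective medium. Strains were screened against the Prestwick library at 0.1 mM and 1% DMSO in 384-well format at low and high arabinose induction. Growth is read as OD600 after 10 h in triplicate.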
# E. coli TESEC Mtb Alr [3] = conditions: compound 0.1 mM; remark: listed apart in the source
# Procedure: (§2)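 TESEC Mtb Alr E. coli (ΔaraC ΔtolC ΔentC Δalr ΔdadX, arabinose-inducible Mtb Alr) or the Alr+ wild-type control strain, grown in defined M9-fructose medium without D-alanine in 96-well plates with Prestwick library compounds at 0.1 mM and 1% DMSO. Low Alr induction is 0.1 µM arabinose and high induction is 10 mM arabinose.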
# [4] = test system: E. coli TESEC Alr+ wild-type control; conditions: compound 0.1 mM; raw OD600 reference: median of DMSO wells 0.49, cell-free background 0.052
# Procedure: as §2
# [5] = arabinose 1000 nM, raw OD600 reference: median of DMSO wells 0.294, cell-free background 0.041
# [6] = arabinose 10000 nM, raw OD600 reference: median of DMSO wells 0.264, cell-free background 0.041
# [7] = arabinose 100000 nM, raw OD600 reference: median of DMSO wells 0.201, cell-free background 0.041
# [8] = arabinose 1000000 nM, raw OD600 reference: median of DMSO wells 0.193, cell-free background 0.041
# [9] = arabinose 10000000 nM, raw OD600 reference: median of DMSO wells 0.146, cell-free background 0.041
# [10] = arabinose induction (level): High, raw OD600 reference: median of DMSO wells 0.331, cell-free background 0.041
# [11] = arabinose induction (level): Low, raw OD600 reference: median of DMSO wells 0.417, cell-free background 0.041
# [12] = arabinose 100 nM, raw OD600 reference: median of DMSO wells 0.413, cell-free background 0.052
# [13] = arabinose 10000000 nM, raw OD600 reference: median of DMSO wells […], cell-free background 0.052
SMILES,growth [1],growth (E. coli TESEC Mtb Alr [2]; [5]),growth (E. coli TESEC Mtb Alr [2]; [6]),growth (E. coli TESEC Mtb Alr [2]; [7]),growth (E. coli TESEC Mtb Alr [2]; [8]),growth (E. coli TESEC Mtb Alr [2]; [9]),growth (E. coli TESEC Mtb Asd; [10]),growth (E. coli TESEC Mtb Asd; [11]),growth (E. coli TESEC Mtb Alr [3]; [12]),growth (E. coli TESEC Mtb Alr [3]; [13]),growth [4]
Cc1cccc(C)c1OCC(C)N (stereo not given) [Mexiletine hydrochloride],0.225 ± 0.0049,0.276 ± 0.0054,0.262 ± 0.0058,0.223 ± 0.038,0.171 ± 0.0031,0.143 ± 0.0056,0.348 ± 0.076,0.397 ± 0.033,0.4 ± 0.015,0.352 ± 0.015,
Cn1c(=O)c2nc[nH]c2n(C)c1=O [Theophylline monohydrate],0.263 ± 0.0048,0.328 ± 0.018,0.283 ± 0.013,0.21 ± 0.027,0.189 ± 0.0034,0.158 ± 0.0078,0.4904 ± 0.0049,0.455 ± 0.0057,0.406 ± 0.016,0.338 ± 0.01,
CCC(C)(C)c1ccc(CC(C)CN2C[C@@H](C)O[C@@H](C)C2)cc1 (stereo not given in full) [Amorolfine hydrochloride],0.0552 ± 0.0076,0.107 ± 0.0069,0.0519 ± 0.0014,0.0591 ± 0.0048,0.04143 ± 0.00023,0.0502 ± 0.0026,0.237 ± 0.052,0.284 ± 0.031,0.0639 ± 0.0015,0.0533 ± 0.0014,
CCN1CCCC1CNC(=O)c1cc(S(=O)(=O)CC)c(N)cc1OC (stereo not given) [Amisulpride],0.235 ± 0.0063,0.3 ± 0.011,0.253 ± 0.005,0.251 ± 0.025,0.169 ± 0.003,0.16 ± 0.0017,0.332 ± 0.093,0.377 ± 0.067,0.408 ± 0.011,0.3237 ± 0.0029,0.578 ± 0.046
CC(C(=O)O)c1cccc(Oc2ccccc2)c1 (stereo not given) [Fenoprofen calcium salt dihydrate],0.22 ± 0.0072,0.267 ± 0.013,0.266 ± 0.0086,0.147 ± 0.0054,0.192 ± 0.0067,0.134 ± 0.0015,0.361 ± 0.075,0.322 ± 0.042,0.397 ± 0.009,0.255 ± 0.0093,
C#C[C@]1(OC(C)=O)CC[C@H]2[C@@H]3CCC4=C[C@@H](OC(C)=O)CC[C@@H]4[C@H]3CC[C@@]21C [Ethynodiol diacetate],0.174 ± 0.0051,0.233 ± 0.016,0.215 ± 0.034,0.12 ± 0.0032,0.0855 ± 0.0055,0.161 ± 0.018,0.221 ± 0.012,0.358 ± 0.039,0.384 ± 0.012,0.118 ± 0.019,
Cc1onc(-c2ccccc2)c1C(=O)N[C@@H]1C(=O)N2[C@@H]1SC(C)(C)[C@@H]2C(=O)O [Oxacillin sodium],0.246 ± 0.017,0.298 ± 0.017,0.249 ± 0.012,0.198 ± 0.015,0.187 ± 0.0051,0.14 ± 0.0038,0.468 ± 0.036,0.477 ± 0.0063,0.421 ± 0.0073,0.362 ± 0.0089,0.492 ± 0.054
COc1nc(C)nc(Cl)c1NC1=NCCN1 [Moxonidine],0.241 ± 0.011,0.298 ± 0.014,0.262 ± 0.0065,0.18 ± 0.013,0.187 ± 0.0025,0.133 ± 0.0069,0.248 ± 0.033,0.434 ± 0.025,0.411 ± 0.015,0.342 ± 0.02,0.567 ± 0.019
N=C(NCCCCCCNC(=N)NC(=N)Nc1ccc(Cl)cc1)NC(=N)Nc1ccc(Cl)cc1 [Chlorhexidine],0.04463 ± 0.00035,0.0435 ± 0.00051,0.0456 ± 0.003,0.0447 ± 0.0014,0.04363 ± 0.00015,0.0449 ± 0.0005,0.0592 ± 0.0021,0.0584 ± 0.0011,0.04807 ± 5.8e-05,0.054 ± 0.0013,
Nc1c2ccccc2nc2ccccc12 [Aminacrine],0.0412 ± 0.0015,0.0397 ± 0.00091,0.0408 ± 0.0025,0.043 ± 0.0015,0.0398 ± 0.0011,0.0406 ± 0.00096,0.0581 ± 0.016,0.0513 ± 0.004,0.15 ± 0.062,0.0885 ± 0.027,
CCCc1nc(C)c2c(=O)nc(-c3cc(S(=O)(=O)N4CCN(CC)CC4)ccc3OCC)[nH]n12 [Vardenafil],0.148 ± 0.0033,0.221 ± 0.0081,0.26 ± 0.011,0.18 ± 0.0021,0.107 ± 0.0037,0.126 ± 0.0068,0.189 ± 0.02,0.238 ± 0.052,0.41 ± 0.0051,0.305 ± 0.014,
CC(=O)O[C@H]1C(=O)[C@@]2(C)[C@H]([C@H](OC(=O)c3ccccc3)[C@]3(O)C[C@H](OC(=O)[C@H](O)[C@@H](NC(=O)c4ccccc4)c4ccccc4)C(C)=C1C3(C)C)[C@]1(OC(C)=O)CO[C@@H]1C[C@@H]2O [Paclitaxel],0.23 ± 0.013,0.285 ± 0.019,0.255 ± 0.024,0.222 ± 0.019,0.2 ± 0.015,0.179 ± 0.018,0.34 ± 0.051,0.385 ± 0.079,0.429 ± 0.014,0.336 ± 0.033,
Clc1ccc2c(c1)C(N1CCNCC1)=Nc1ccccc1O2 [Amoxapine],0.162 ± 0.0094,0.171 ± 0.0069,0.16 ± 0.0024,0.162 ± 0.0019,0.0713 ± 0.0015,0.105 ± 0.0015,0.178 ± 0.01,0.201 ± 0.0093,0.396 ± 0.005,0.291 ± 0.023,0.43 ± 0.061
COCCCC/C(=N\OCCN)c1ccc(C(F)(F)F)cc1 [Fluvoxamine maleate],0.225 ± 0.0049,0.274 ± 0.0066,0.26 ± 0.013,0.214 ± 0.016,0.133 ± 0.0052,0.136 ± 0.0081,0.295 ± 0.079,0.231 ± 0.044,0.416 ± 0.0072,0.319 ± 0.0054,
O=c1[nH]c(=O)n([C@H]2C[C@H](O)[C@@H](CO)O2)cc1F [Floxuridine],0.0553 ± 0.00059,0.0615 ± 0.0068,0.04377 ± 0.00025,0.052 ± 0.0014,0.0434 ± 0.0004,0.05017 ± 0.0005,0.088 ± 0.0059,0.0873 ± 0.011,0.387 ± 0.0052,0.0748 ± 0.0061,
CC[N+](C)(CC)CCC[n+]1c(-c2ccccc2)c2cc(N)ccc2c2ccc(N)cc21 [Propidium iodide],0.0949 ± 0.011,0.135 ± 0.023,0.116 ± 0.028,0.15 ± 0.02,0.0816 ± 0.0028,0.0888 ± 0.012,0.0925 ± 0.0048,0.0953 ± 0.0048,0.221 ± 0.13,0.0665 ± 0.0008,
Cc1ccc(N(CC2=NCCN2)c2cccc(O)c2)cc1 [Phentolamine hydrochloride],0.219 ± 0.0053,0.287 ± 0.0088,0.27 ± 0.0075,0.2 ± 0.0085,0.173 ± 0.0079,0.161 ± 0.0026,0.252 ± 0.065,0.377 ± 0.048,0.411 ± 0.019,0.352 ± 0.026,
Cc1cc(-c2ccccc2)nnc1NCCN1CCOCC1 [Minaprine dihydrochloride],0.227 ± 0.0047,0.288 ± 0.011,0.25 ± 0.0072,0.182 ± 0.012,0.155 ± 0.004,0.156 ± 0.0078,0.212 ± 0.028,0.342 ± 0.074,0.409 ± 0.0057,0.318 ± 0.029,0.498 ± 0.045
